Screening data from PubChem.
Compounds with a hit are over-represented: about 22% of the library has one in this group of screens.
Shiga inhibitor = inhibitors of Shiga toxin in Vero cells; Vero cells, Shiga toxin protein synthesis inhibition reporter; inhibition, % at 38.7 µM; 290,000 tested, 9.2% active; in the data active = inhibition mostly above about 28%, no sharp cut-off; inactive = mostly below about 43%; also: 0% is about no effect
Pf growth 96h = P. falciparum growth inhibition at 96 hour, primary screen for plastid delayed-death inhibitors | 320,000 tested, 6.9% active | P. falciparum luciferase reporter growth, 96 h | Potency, µM (doses to about 28.7 µM), inactives show at the highest dose activity change, negative = inhibition, usual class: inhibitors; also: potency is read from the fitted curve at half-maximal effect; % is scaled to controls: 0 for no effect and ±100 for the full control effect
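P. falciparum expressing integrated firefly luciferase grown in erythrocytes (2% hematocrit, 0.05% parasitemia final) with compounds for 96 hours at 37 C, 5% CO2. Growth inhibition read as loss of luminescence after adding luciferase detection reagent.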
CHX counter = affects cycloheximide protein synthesis inhibition readout, counter-screen; max response, %; AID 2314; cell reporter, cycloheximide protein synthesis inhibition counterscreen; 300,000 tested, 12% active; in the data active = max response mostly above about 13%, no sharp cut-off; inactive = mostly below about 14%; also: read at 38.3 µM for the half of the compounds with a filed dose; 0% is about no effect
Pf growth 48h = P. falciparum growth inhibition at 48 hours (one generation); P. falciparum luciferase growth in erythrocytes, 48 h; Potency, µM (top dose mostly 28.7 µM), without a hit: at the highest dose activity change, negative = inhibition, hits mostly inhibitors; 310,000 tested, 5.9% active; AID 504832; also: potency is read from the fitted curve at half-maximal effect; % is scaled to controls: 0 for no effect and ±100 for the full control effect
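Parasite viability was followed by luminescence of a genomically integrated firefly luciferase. Cultures held 0.1% parasitemia at 2% hematocrit (final), incubated under 5% CO2 at 37 C.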
LmPK inh = inhibitors of Leishmania mexicana pyruvate kinase; Q27686; purified LmPK, Kinase-Glo ATP luminescence, 1 h; Potency, µM (titrated, usually from 57.5 µM), for inactives: top-dose activity change, negative = inhibition, actives largely listed as inhibitors; 290,000 tested, 0.37% active; AID 1721; also: potency is read from the fitted curve at half-maximal effect; % is scaled to controls: 0 for no effect and ±100 for the full control effect
Target sequence (Q27686 whole entry, looked up): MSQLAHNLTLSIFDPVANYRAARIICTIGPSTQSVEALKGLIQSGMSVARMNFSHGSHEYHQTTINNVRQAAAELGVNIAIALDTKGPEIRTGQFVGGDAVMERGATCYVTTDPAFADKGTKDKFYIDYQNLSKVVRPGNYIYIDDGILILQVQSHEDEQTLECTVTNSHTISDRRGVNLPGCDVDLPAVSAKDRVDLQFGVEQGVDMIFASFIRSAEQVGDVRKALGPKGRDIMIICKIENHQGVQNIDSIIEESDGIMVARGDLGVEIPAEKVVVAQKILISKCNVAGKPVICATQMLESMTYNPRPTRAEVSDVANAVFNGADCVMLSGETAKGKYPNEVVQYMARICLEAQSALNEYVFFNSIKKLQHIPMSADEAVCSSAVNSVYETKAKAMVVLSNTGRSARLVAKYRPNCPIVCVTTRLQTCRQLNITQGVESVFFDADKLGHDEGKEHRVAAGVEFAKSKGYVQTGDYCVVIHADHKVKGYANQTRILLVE
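Purified LmPK (0.1 nM) with 0.5 mM PEP and 0.1 mM ADP in imidazole buffer pH 7.2 with MgCl2/KCl, 1 h at room temperature. ATP formed was read by luciferase luminescence and normalized to no-enzyme and uninhibited controls.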
* hit, by the source's call; i = inactive; ? = inconclusive; · = no result given; + = active, no number; [ ] = another dose, or the depositor's remark. Unless noted, calls follow the shape of the dose curve; as a rule, active = well fitted inhibition curve with a large enough effect; inconclusive = small, poorly fitted or top-dose-only effect, or another doubt; inactive = no such curve, though single readings can be large or run the other way.

SMILES	Shiga inhibitor	Pf growth 96h	CHX counter	Pf growth 48h	LmPK inh
CCOP(=O)(OCC)C(NC(=O)c1cccs1)c1ccccc1 (centres undefined)	19.4	9.7%	-4.4	0.9%	1.9%
Cc1cc(-n2c(C)cc(C(=O)CSc3nc(N)cc(=O)[nH]3)c2C)no1	-0.4	?	-0.4	-7.0%	-1.8%
CC(=O)NNC(=S)NC(=O)c1ccc(C)cc1	4.9	?	-1.8	10.5%	1.8%
CN1CCN(CC(=O)N/N=C/c2ccc(F)c(F)c2)CC1	13.3	?	-5.4	17.9%	-5.7%
Cc1cc(C2=NNC(=NC3CCCCC3)SC2)c(C)n1-c1c(C)n(C)n(-c2ccccc2)c1=O	-8.3	13.1µM*	-1.8	6.57µM*	3.0%
COC(=O)CCCC1=CC2=CC(=O)C(C)(OC(=O)c3cccs3)C(=O)C2=CN1Cc1ccco1 (centres undefined)	-4.1	?	-1.2	?	3.5%[11.5 µM]
N=c1oc2ccccc2cc1C(=O)Nc1ccccc1	116.4*	?	45.7*	0.0%	-4.8%
O=C(Nc1ccc(NC(=O)c2ccco2)nc1)c1ccco1	42.1	21.4%	10.9	i	-5.2%
S=C1SCN(Cc2cccnc2)CN1Cc1cccnc1	-9.1	?	-2.0	1.85µM*	-1.6%
CCOC(=O)Cc1csc(N/N=C/c2ccc(C(F)(F)F)cc2)n1	25.1	152.3%	22.3*	93.1%	7.4%
COc1ccc(NC(=O)Nc2nnc(Cc3ccccc3)s2)cc1	-2.6	?	-0.9	?	2.3%
O=C(NCc1ccc(Cl)cc1)C1CCCN1C(=O)Nc1ccc(F)cc1 (centres undefined)	-7.2	-19.7%	2.0	1.4%	-2.9%
Cc1ccc(S(=O)(=O)N2CCN(C(=O)COC(=O)C3CCC3)CC2)c(C)c1	·	22.8%	·	7.1%	·
N#C/C(=C\c1ccc(N2CCCCC2)o1)C(=O)Nc1cccc(Br)c1	105.7*	107.5%	58.2*	122.2%	0.2%
CCC1=NN2C(=N)/C(=C\c3ccc(OCCOc4ccccc4OC)cc3)C(=O)N=C2S1	·	-5.2%	-2.9	13.5%	2.2%
O=C(NNc1nc2ccccc2s1)c1ccccc1F	59.3*	-26.0%	28.5*	7.5%	1.0%
COc1cc(/C=N/NC(=S)NCCN2CCOCC2)ccc1O	-9.5	62.8%	-2.5	38.5%	1.8%
Cc1ccc(Nc2nnc(SCC(=O)NC3CCCc4ccccc43)s2)cc1 (centres undefined)	4.3	0.0%	-0.4	-21.3%	7.3%
Cc1ccc(S(=O)(=O)N2[C@@H](c3cccc(Cl)c3)C(C(=O)O)=CC[C@H]2c2cccc(C)c2)cc1	·	?	·	-27.4%	·
COc1cccc(OCCSc2nnc3sc4ccccc4n23)c1	21.0*	6.6%	39.9*	11.5%	4.3%
COc1ccc(S(=O)(=O)Cc2ccc(C(=O)NC(C)C)o2)cc1	7.1	52.9%	-2.7	2.1%	-2.2%
CCN1C(=O)[C@H]2[C@@H](c3ccc(-c4ccc(OC)cc4)cc3)N[C@@](CC(C)C)(C(=O)OC)[C@H]2C1=O	·	11.7µM*	·	11.7µM*	·
Fc1ccc(-c2nnc(Cc3ccc(Cl)cc3)o2)cc1	59.0*	65.3%	36.5*	59.5%	-7.0%
O=C(Nc1ccccc1)OC1CCCCc2cccnc21 (centres undefined)	31.0	5.8%	12.1	6.9%	-3.0%
CCCOc1ccc(C(=O)CCCC(=O)c2ccc(OCCC)cc2)cc1	4.4	8.5%	0.7	?	-3.4%
SMILES	Shiga inhibitor	Pf growth 96h	CHX counter	Pf growth 48h	LmPK inh
O=C(NCCSc1c[nH]c2ccccc12)c1ccc2c(c1)OCO2	23.3	15.4%	11.6	4.0%	2.2%
O=C(OCN1C(=O)c2ccccc2C1=O)c1cccc(OC(F)F)c1	-7.7	9.2%	-5.4	12.5%	2.0%
CSc1ccccc1-c1nc(-c2ccncc2)no1	81.9*	-26.1%	56.6*	·	-8.9%
COc1ccccc1N1CCN(/N=C\c2ccc(C)o2)CC1	99.6*	?	45.4	231.3%	-2.5%
CCCSc1nnc2c(n1)OC(c1sccc1C)Nc1ccccc1-2 (centres undefined)	65.7*	·	40.6*	·	·
O=C(NCCCN=C1NS(=O)(=O)c2ccccc21)c1ccc(Cl)cc1	-4.6	?	-6.6	3.1%	-0.6%
COc1ccc(OC)c(NC(=O)CCCc2ccccc2)c1	-3.1	-6.3%	-1.3	4.4%	-0.5%
C=CCCN(C(CC(C)C)C(=O)OC)S(=O)(=O)c1cc(Br)ccc1Br (centres undefined)	28.5	?	29.9	?	-0.5%
Cc1ccc(S(=O)(=O)N(CC(O)CN(C)C)c2ccccc2)cc1 (centres undefined)	-17.7	2.62µM*	-7.2	-15.6%	-9.7%
COc1ccccc1N(C)S(=O)(=O)c1ccc(Cl)c(C(=O)Nc2cccc(C)n2)c1	·	2.33µM*	·	2.08µM*	·
CC(C)(C)NC(=O)COC(=O)c1ccc(Cl)c(S(N)(=O)=O)c1	-0.8	20.3%	7.6	16.0%	-0.7%
O=C(NNC(=O)c1ccccc1O)c1ccc(Br)cc1	·	-5.2%	43.6*	-10.9%	-4.5%
Cc1ccc(-c2nc3c4ccccc4ccn3c2CN2CCCCC2)cc1	58.8*	-13.7%	32.4*	9.28µM*	0.7%
COC(=O)CCCC1=CC2=CC(=O)C(C)(OC(=O)c3cccs3)C(=O)C2=CN1C(CO)CO (centres undefined)	·	·	·	·	-1.6%[11.5 µM]
COc1ccc(C(=O)[C@H]2[C@H]3C(=O)N(c4ccccc4)C(=O)[C@H]3C3C=CC=NN32)cc1 (some centres undefined)	14.2	49.6%	9.6	16.5µM*	-2.2%
COc1ccc(C)cc1NS(=O)(=O)c1ccc2c(c1)n(C)c(=O)n2C	-3.7	5.86µM*	-3.6	-8.9%	0.8%
CC1(C)CC(=O)C2=C(C1)O[C@@]1(c3ccsc3)Cc3cc(C#N)ccc3C2O1	i	?	1.5	1.51µM*	-5.2%[11.5 µM]
CCCCOC(=O)Nc1ccc(N2CCCCC2)cc1	93.6	126.9%	42.8*	·	9.1%
Cc1ccc(OCC(=O)N2CCCCCC2)c(C)c1	36.8	·	10.4*	24.4%	-4.8%
OC[C@H]1O[C@@H]2O[C@H]3[C@H](O)[C@@H](O)[C@@H](O[C@H]4[C@H](O)[C@@H](O)[C@@H](O[C@H]5[C@H](O)[C@@H](O)[C@@H](O[C@H]6[C@H](O)[C@@H](O)[C@@H](O[C@H]7[C@H](O)[C@@H](O)[C@@H](O[C@H]1[C@H](O)[C@H]2O)O[C@@H]7CO)O[C@@H]6CO)O[C@@H]5CO)O[C@@H]4CO)O[C@@H]3CO	-2.7	53.3%	-1.4	4.5%	-4.7%
O=C(N/N=C\c1ccc2c(c1)OCO2)c1cncc(Br)c1	60.3*	1.0%	23.1*	19.2%	-2.7%
COc1ccc(C(OCC(O)CNCCc2ccc(S(N)(=O)=O)cc2)c2ccc(OC)cc2)cc1 (centres undefined)	-2.1	11.7µM*	-1.9	·	3.5%
O=C(Nc1cccc(F)c1)C1CCCN1C(=O)OCc1ccccc1 (centres undefined)	2.9	?	-3.7	28.0%	12.6%
